# PLK1 PBD block – qHTS for Inhibitors of PLK1-PDB (polo-like kinase 1 - polo-box domain): Primary Screen | Serine/threonine-protein kinase PLK1 (Homo sapiens), P53350 | Plk1 PBD binding of FITC phosphopeptide, fluorescence polarization | Potency, µM, usual class: inhibitors | 360,000 compounds, 2.8% hits; also: series mostly up to about 57 µM; nearly all actives have a fitted effect of over 65% in size
# Target sequence (P53350 whole entry, looked up, the tested form may be a part): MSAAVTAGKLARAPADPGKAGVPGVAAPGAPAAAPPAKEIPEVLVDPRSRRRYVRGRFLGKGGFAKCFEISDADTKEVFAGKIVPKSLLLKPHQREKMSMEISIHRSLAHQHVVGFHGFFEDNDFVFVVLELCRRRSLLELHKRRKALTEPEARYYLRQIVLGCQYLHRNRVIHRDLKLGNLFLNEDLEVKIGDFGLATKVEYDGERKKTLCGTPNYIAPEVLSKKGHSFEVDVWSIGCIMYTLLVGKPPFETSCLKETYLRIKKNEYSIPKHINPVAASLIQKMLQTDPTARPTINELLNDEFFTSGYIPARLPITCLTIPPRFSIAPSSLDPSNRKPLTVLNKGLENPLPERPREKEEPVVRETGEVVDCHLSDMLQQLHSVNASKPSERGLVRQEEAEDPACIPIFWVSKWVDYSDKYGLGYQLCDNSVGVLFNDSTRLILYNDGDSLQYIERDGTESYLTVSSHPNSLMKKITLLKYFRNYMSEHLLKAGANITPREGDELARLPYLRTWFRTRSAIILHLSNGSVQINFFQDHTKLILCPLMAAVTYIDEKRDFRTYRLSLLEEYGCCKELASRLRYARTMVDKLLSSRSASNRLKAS
# JMJD2A Tudor – qHTS Assay for Inhibitors of JMJD2A-Tudor Domain; AlphaScreen JMJD2A-Tudor / H3K4me3 peptide binding; Potency, µM (titrated, usually from 114 µM), actives largely listed as inhibitors; 390,000 compounds, 4.4% hits; Lysine-specific demethylase 4A (Homo sapiens), O75164; also: nearly all actives have a fitted effect of over 50% in size
# HP1b chromo inh – HTS for Inhibitors of HP1-beta Chromodomain Interactions with Methylated Histone Tails | Chromobox protein homolog 1 (Homo sapiens), P83916 | 390,000 compounds, 0.56% hits | AlphaScreen HP1-beta / biotin-H3K9me3 peptide binding | Potency, µM (doses to about 114 µM), hits mostly inhibitors; also: nearly all actives have a fitted effect of over 70% in size
#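 AlphaScreen: HP1-beta (50 nM) preformed 30 min with biotin-H3(1-18)K9me3 peptide (50 nM) in PBS pH 7.4, 0.01% Tween-20. Compound added for 30 min at RT, then streptavidin donor/nickel chelate acceptor beads (10 ug/mL) for 30 min.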
# BAZ2B block – qHTS Assay for Inhibitors of BAZ2B. AlphaScreen BAZ2B-H3K14Ac peptide displacement. 360,000 compounds, 4.4% hits. Bromodomain adjacent to zinc finger domain protein 2B (Homo sapiens), Q9UIF8. Potency, µM (highest dose often 114 µM), hits mostly inhibitors; also: nearly all actives have a fitted effect of over 60% in size
#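 Complex of BAZ2B and biotin-H3K14Ac (50 nM apiece) forms over 30 min at RT, then faces library compounds up to 110 uM for another 30 min; AlphaScreen beads added, 20 min dark incubation, luminescence read.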
# PI5P4K alpha inh – qHTS for Inhibitors of phosphatidylinositol 5-phosphate 4-kinase (PI5P4K); PI5P4Kalpha enzyme, ADP-Glo luminescence, 60 min; active compounds read low; Phosphatidylinositol 5-phosphate 4-kinase type-2 alpha (Homo sapiens), P48426; max response, %; 330,000 compounds, 1.2% hits; AID 652105, 2013; active = max response of -50% or lower; inconclusive = between -30% and -50%; inactive = -30% or higher; also: value at the top dose of about 77 µM
#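 ADP-Glo luminescence end-point after a 60 min room-temperature kinase reaction. PI5P4Kalpha and substrate in HEPES pH 7.4 buffer with EGTA, 0.1% CHAPS and 5% DMSO; ATP at 5 microM final.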
# G9a inh – qHTS Assay for Inhibitors of Histone Lysine Methyltransferase G9a; Histone-lysine N-methyltransferase EHMT2 (Homo sapiens), Q96KQ7; G9a H3K9 monomethylation, AlphaScreen, 2 h; Potency, µM (doses to about 102 µM), actives largely listed as inhibitors; 350,000 compounds, 8.8% hits; also: nearly all actives have a fitted effect of over 75% in size
#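 G9a (20 nM) preincubated 15 min RT with compounds, then 500 nM biotinylated H3K9 peptide and 20 uM SAM added; 2 h RT reaction. Monomethyl-H3K9 product detected by AlphaScreen with anti-H3K9me1 antibody, streptavidin donor and anti-rabbit IgG acceptor beads.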
# A number is an active result; i = inactive; ? = inconclusive; nt = not tested or not shown; ! = a repeat was not active; [ ] = dose if it differs, or a comment. Shown are actives, neighbours in structure and some others; about 12% of the full set was active somewhere. Unless noted, calls follow the shape of the dose curve; as a rule, active = well fitted curve in the direction sought with a large enough effect; inconclusive = small, poorly fitted or top-dose-only effect, or another doubt; inactive = no such curve, though single readings can be large; an effect the other way counts as inactive or inconclusive.
SMILES,PLK1 PBD block,JMJD2A Tudor,HP1b chromo inh,BAZ2B block,PI5P4K alpha inh,G9a inh
CC1CCN(c2ccc(C(=O)O)cc2NS(=O)(=O)c2ccc(Br)cc2)CC1,?,i,i,i,i,28µM
Cc1ccc(C(=O)C(C)OC(=O)Cn2c(C)csc2=O)cc1 (stereo not drawn),i,i,i,i,i,?
CCN(CC)CCCNC(=O)c1csc(Nc2cccc3ccccc23)n1,i,i,i,?,i,nt
O=C(CSc1nnc(-c2ccc(Cl)cc2)n1Cc1ccco1)Nc1ccc2c(c1)OCCO2,i,i,i,i,nt,45µM
CC(C)c1ccc(O)c(NC(=O)c2cncc(Br)c2)c1,i,i,i,i,i,40µM
C=CCNS(=O)(=O)c1cccc2cc(C(=O)O)c(O)cc12,i,i,i,i,-57,i[12.7 µM]
CCNc1nc(NC(N)=S)nc(NC(C)(C)C)n1,26.7µM,i,?,i,i,3.55µM
Cc1cc(C(=O)N/N=C2/CC(C)CC(C)(C)C2)c(C)o1 (stereo not drawn),21µM,?,i,?,i,i
CC(=O)Nc1nonc1-c1nnc(SCC(=O)Nc2ccccc2Cl)n1C,nt,i,i,i,nt,i
N#CN1CCC(NS(=O)(=O)c2ccc(F)cc2)CC1,nt,i,nt,nt,nt,nt
CCOCCCNC(=O)NC(C)c1c(-n2cccc2)sc2c1CCN(CC)C2 (stereo not drawn),nt,i,i,i,nt,i
COc1ccc(-c2cc(C(F)(F)F)c(C#N)c(SCC(=O)Nc3ccc(F)cc3)n2)cc1,nt,i,i,i,nt,i
CSc1ccccc1NC(=O)c1cc2ncc(Br)cn2n1,?,?,i,56.2µM,?,35.5µM
c1ccc(CCC2Cc3ccccc3N2)cc1 (stereo not drawn),i,56µM,i,?,i,i[0.501 µM]
c1ccc(SCc2nc(-c3ccncc3)no2)cc1,13µM,i,i,i,nt,i
C/C=C/C1=CC(=O)C[C@H](c2ccc(Cl)cc2)C1,i,i,i,i,i,i[0.501 µM]
Cc1cc(C(F)(F)F)n2[nH]c(=O)c(N=Nc3ccccc3)c2n1,i,28µM,i,i,i,?
CC12CCC(=O)N1C(C(=O)Nc1nc3ccc(S(C)(=O)=O)cc3s1)CS2 (stereo not drawn),i,i,i,i,i,?
Cc1cccc(CSc2ncccc2C(=O)O)c1,i,50µM,i,i,i,11µM
CN(C)CC[n+]1ccc(C(=O)c2ccccc2)cc1,i,i,i,i,i,nt
COc1ccc(Cn2cc(CN3CCc4onc(-c5ccc(Br)cc5)c4C3=O)nn2)cc1,i,nt,nt,nt,i,nt
CC(=O)c1cccc(OCC(O)CNCC2CCCCC2)c1 (stereo not drawn),i,8.9µM,71µM,56µM,i,i
O=C(c1cc(-c2ccccc2)nc2ccccc12)N1CCCC1,i,i,i,i,i,i
CCOc1ccccc1CNCCCSc1nnnn1C,nt,i,i,i,nt,i
CC1=NN(C(=O)c2ccc(Cl)cc2)C(O)(c2ccccc2)C1 (stereo not drawn),i,?,i,50.1µM,i,nt
SMILES,PLK1 PBD block,JMJD2A Tudor,HP1b chromo inh,BAZ2B block,PI5P4K alpha inh,G9a inh
Cc1ccc(C(=O)NC(=S)N2CCN(C)CC2)cc1Br,i,i,i,i,i,45µM
CCc1sc(C(=O)N2CCN(C(=O)c3ccccc3)CC2)cc1C,i,i,i,nt,i,nt
Cc1noc(C)c1CSCC(=O)Nc1cc(S(C)(=O)=O)ccc1Cl,i,i,i,i,i,i[0.501 µM]
Cc1cccc(NC(=O)C2CCCN2S(=O)(=O)c2ccc3nc(-c4ccccc4)[nH]c3c2)c1 (stereo not drawn),nt,i,i,?,nt,i
CCOc1cc(-c2nnc(SCC(=O)Nc3ccc(F)c(F)c3)nc2-c2ccc(OC)c(OCC)c2)ccc1OC,nt,i,i,?,nt,12.6µM
C[C@H](NC(=O)[C@@H]1Cc2ccccc2CN1)C(=O)Nc1ccc2c(c1)OCO2,i,i,i,i,i,?
CC1(C)CCC2=C(O1)c1ccccc1C(=O)C2=O,nt,nt,nt,nt,nt,14µM!
Cc1c(C)n(C)c2ccc(C(=O)NCCN3CCOCC3)cc12,i,i,i,i,i,?
CCN(CC)CCOC(=O)CCc1cccc2ccccc12,i,28µM,i,?,i,7.9µM
C#CCOCCOCCOCCNc1nc(OC)nc(N2CCN(C(=O)[C@H](CCCCN)n3cc(C(N)CO)nn3)CC2)n1 (stereo partly drawn),nt,nt,nt,?,nt,i[12.7 µM]
O=C1NC[C@H](Cc2ccccc2)N(CC2CCN(CCc3ccc(-c4ccccc4)cc3)CC2)C1=O,i,i,i,nt,i,nt
CN1CCN(C(=S)C(=O)NCc2ccccc2)CC1,i,i,i,i,i,i
CC(=O)NC1C(=O)N(CCN2CCOCC2)c2ccc(F)cc21 (stereo not drawn),i,22µM,i,10µM,i,32µM
O=C(O)c1ccc(NC(=O)c2ccccc2NC(=O)c2cccc(Br)c2)cc1,21µM,?,i,i,i,?
CCOC(=O)c1c(C)[nH]c(C)c1S(=O)(=O)N1CCCC(C(=O)N2CCN(c3ccc(Cl)cc3)CC2)C1 (stereo not drawn),nt,?,i,?,nt,i
COc1ccc(NS(=O)(=O)c2cc(NC(=O)c3cnc(C)cn3)ccc2N2CCCCC2)cc1,i,i,i,i,i,i
CC(=O)C1=C(O)C(=O)N(C)C1c1ccccc1[N+](=O)[O-] (stereo not drawn),27µM,?,?,i,i,11µM
CC(=O)N1CCN(c2ccc(Oc3ccc([N+](=O)[O-])c(C(F)(F)F)c3)cc2)CC1,i,?,i,?,i,50µM
Cc1ccc(C2CC(=O)Oc3c(C(C)C)ccc(C)c32)cc1 (stereo not drawn),nt,nt,nt,nt,nt,i
O=C(Nc1nc2nc(-c3ccccc3)cc(=O)n2[nH]1)c1ccc(Cl)cc1,nt,?,i,79.4µM,nt,?
COc1ccc(N2CCN(Cc3nc(Cc4cccc(F)c4)no3)C(C)C2)cc1 (stereo not drawn),i,50µM,?,25µM,i,nt
O=C(Nc1nc(-c2ccccn2)cs1)c1ccc(-c2ccccc2F)o1,i,?,i,79µM,i,i[12.7 µM]
CCc1ccc2[nH]c(C(=O)N(C)c3ccc(F)cc3F)cc2c1,i,i,i,i,i,40µM
COC(=O)c1cnc(NNS(=O)(=O)c2ccc(Cl)cc2)nc1C(F)(F)F,i,i,i,i,i,35.5µM
CCN(CC)CCOC(=O)C(c1ccccc1)C1CCCCC1 (stereo not drawn),i,i,i,nt,i,i[2.33 µM]

# Screening data: PubChem, National Center for Advancing Translational Sciences (NCATS)
